G9a inh = G9a (human) methyltransferase inhibition; Q96KQ7; G9a H3K9 monomethylation, AlphaScreen, 2 h; Potency, µM (highest dose often 102 µM), for inactives: top-dose activity, negative = inhibition, hits mostly inhibitors; 8.8% of 350,000 active; AID 504332; also: potency is read from the fitted curve at half-maximal effect; nearly all actives have a fitted effect of over 75% in size
Target sequence (Q96KQ7 913-1193 limits assumed): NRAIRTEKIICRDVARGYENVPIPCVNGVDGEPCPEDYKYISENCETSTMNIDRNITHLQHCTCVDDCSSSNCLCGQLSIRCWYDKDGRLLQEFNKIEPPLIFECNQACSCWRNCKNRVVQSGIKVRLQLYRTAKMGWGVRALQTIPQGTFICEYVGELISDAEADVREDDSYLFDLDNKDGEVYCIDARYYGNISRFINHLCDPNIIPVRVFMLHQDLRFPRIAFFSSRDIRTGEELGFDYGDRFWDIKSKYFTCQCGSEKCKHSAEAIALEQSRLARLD
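Chemiluminescent proximity detection of H3K9 monomethylation, read after 10 min bead incubation in the dark. Reaction: 20 nM G9a, 500 nM biotin-H3K9 peptide, 20 uM SAM cofactor, 2 h, room temperature, following 15 min enzyme-compound preincubation.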
Tau fluor counter = counter-screen for tau fibril formation inhibitors; tau K18 P301L Alexa594 fluorescence, heparin fibrillization; Potency, µM (doses to about 57.7 µM), for the others: at the top dose activity change, negative = decrease; 0.93% of 280,000 active; AID 1463; also: potency is read from the fitted curve at half-maximal effect; nearly all actives have a fitted effect of over 55% in size
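Human K18 P301L tau (15 uM unlabeled plus 0.24 uM Alexa 594-labeled, final) in 100 mM sodium acetate pH 7 was mixed with compound and 20 uM heparin and incubated 6 hr at 37 C.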
Coupling enz = counter-screen for Giardia aldolase inhibitors: coupling enzyme system | coupling enzyme system counterscreen, AmpLite Red fluorescence | activity change, negative = inhibition, % at 58.2 µM, hits read low | 0.67% of 290,000 active | AID 2472; in the data active = activity change below about -30%
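First, compound is pin-transferred into glyceraldehyde-3-phosphate coupling-enzyme reagent at 57.5 uM final and held 10 min at RT. Next, substrate, coupling system and AmpLite Red are added. After 20 min RT, fluorescence (525/598 nm) is read.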
Tau FP inhib = blocks human tau fibril formation measured by polarization; Potency, µM (top dose mostly 57.7 µM), without a hit: top-dose activity, negative = inhibition, usual class: inhibitors; P10636; 0.39% of 280,000 active; K18 P301L tau heparin fibrillization, Alexa594 FP, 6 h; also: potency is read from the fitted curve at half-maximal effect; nearly all actives have a fitted effect of over 55% in size
Target sequence (P10636 561-689 P618L limits assumed): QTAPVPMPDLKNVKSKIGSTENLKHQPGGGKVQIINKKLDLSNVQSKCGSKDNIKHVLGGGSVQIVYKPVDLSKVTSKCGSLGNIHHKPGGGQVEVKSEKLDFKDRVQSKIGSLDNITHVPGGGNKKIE
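Steps: dispense K18 P301L tau (15 uM plus 0.24 uM Alexa 594 tracer, final) in pH 7 sodium acetate; add compound; add heparin (20 uM final); incubate 6 hr, 37 C; add ThT (30 uM final); after 1 hr ambient, read FP.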
Sfp PPTase inh = inhibitors of Bacillus subtilis Sfp phosphopantetheinyl transferase. Q9F4F7. Biochemical Sfp PPTase activity, qHTS. Potency, µM, without a hit: largest response in the series, negative = inhibition, actives largely listed as inhibitors. 3.5% of 310,000 active. AID 1490;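 also: the enzyme is Sfp with the accession as filed and its product quenches rhodamine fluorescence; potency is read from the fitted curve at half-maximal effect; 0% = enzyme reaction without inhibitor and -100% = no enzyme wells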
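Buffer: 50 mM Hepes-Na pH 7.6, 10 mM MgCl2, 0.01% Nonidet P-40, 0.01% BSA. Enzyme 15 nM, pre-exposed to compound 15 min; substrates then added and fluorescence change tracked over 30 min.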
Tau ThT inhib = inhibitors of human tau fibril formation, thioflavin T binding | recombinant tau K18 P301L, heparin-induced fibrillization, ThT fluorescence | P10636 | 2.1% of 270,000 active | Potency, µM (series often up to 57.4 µM), for the others: at the top dose activity, negative = inhibition, hits mostly inhibitors; also: potency is read from the fitted curve at half-maximal effect; nearly all actives have a fitted effect of over 55% in size
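Fibril formation assay: tau K18 P301L at 15 uM with trace Alexa 594 label, heparin inducer 20 uM, pH 7 sodium acetate buffer, 37 C for 6 hr; endpoint ThT signal.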
* marks the source's active call; other numbers are inactive results; ? = inconclusive; · = no result shown; [ ] = another dose, or the depositor's remark. Shown are actives, neighbours in structure and some others; about 11% of the full set was active somewhere. Unless noted, calls follow the shape of the dose curve; as a rule, active = well fitted curve in the direction sought with a large enough effect; inconclusive = small, poorly fitted or top-dose-only effect, or another doubt; inactive = no such curve, though single readings can be large; an effect the other way counts as inactive or inconclusive. Unless noted, % is scaled to controls: 0 for no effect and ±100 for the full control effect.

SMILES	G9a inh	Tau fluor counter	Coupling enz	Tau FP inhib	Sfp PPTase inh	Tau ThT inhib
Cc1ccc(NNC(=O)C(O)(c2cccc(C(F)(F)F)c2)c2cccc(C(F)(F)F)c2)cc1	32µM*	13µM*[quencher]	-7	1%	15%	-18%
CCCCn1c(N)c(N(CC(C)C)C(=O)C2CC(=O)N(c3ccccc3C(C)CC)C2)c(=O)[nH]c1=O (stereo unspecified)	79µM*	·	·	·	·	·
COc1cccc(NC(=O)Nc2cccnc2)c1	5%	-6%	1	-4%	-5%	6%
Cc1cc(SCC(=O)N2CCCC2=O)nc2c(C)cccc12	-29%[59 µM]	·	·	·	·	·
CCCc1cc(=O)[nH]c(SCc2nc(-c3ccc(C)cc3)no2)n1	10%[59 µM]	6%	·	6%	·	4%
COc1ccc(-n2nc3c(N4CCC(C(=O)N5CCCCCC5)CC4)nnc(C)c3c2C)cc1	1%[59 µM]	·	0	·	5%	·
CN(C)S(=O)(=O)c1cccc(NC(=O)COC(=O)c2cccn2C)c1	-42%	-4%	5	-1%	-7%	-4%
O=C(CSc1oc(-c2ccc(F)cc2)nc1S(=O)(=O)c1ccc(F)cc1)NCC1CCCO1 (stereo unspecified)	?	1%	1	12%	1%	-1%
COc1ccccc1OCC(=O)N(Cc1ccc(Cl)cc1)CC1CCCO1 (stereo unspecified)	7%[59 µM]	-2%	·	1%	·	9%
CC[n+]1c(/C=C/N(C)c2ccccc2)oc2ccc(F)cc21	8.9µM*	?	-29	25µM*	50µM*	14µM*
COc1[nH]c(/N=C/c2ccccc2)c(C#N)c1C#N	3.2µM*	-10%	0	-10%	-9%	?
N#CC1=C(N)N=C(SCc2ccccc2)C(C(N)=O)C12CCCCC2 (stereo unspecified)	47%[12.7 µM]	1%	-4	10%	-29%	-9%
CC(=O)Nc1ccc(S(=O)(=O)Nc2ccc(C)c([N+](=O)[O-])c2)cc1	?	-13%	1	4%	-5%	-7%
Nc1c(N2CCOCC2)cc(Cl)c2nonc12	?	-25%	-38*	?	-9%	16µM*
CCOC(=O)c1c(-c2cccs2)csc1NC(=O)CN1CCOCC1	11%[59 µM]	-6%	5	3%	-21%	-12%
COCCN(C(=O)c1cc2c(s1)CCC2)c1c(N)n(CC(C)C)c(=O)[nH]c1=O	-45%[12.7 µM]	·	·	·	·	·
Cc1ccc(O)c(C(=O)c2cnn(C(=O)c3cccc(S(=O)(=O)N(C)C)c3)c2)c1	-5%	·	·	·	·	·
COC(=O)c1cnn(-c2ccc(Cl)cc2)c1/C=N/NC(N)=S	6%	-11%	1	-5%	-3%	-14%
CN(C)CCN(C(=O)c1ccc(S(=O)(=O)N(C)c2ccccc2)cc1)c1nc2cc3c(cc2s1)OCCO3	40µM*	-23%	0	-4%	1%	·
CCn1cc(C(=O)NCCCN(C)C)c(=O)c2cc(F)c(N3CCN(C)CC3)cc21	35µM*	1%	-2	-5%	20%	-4%
CC(C)(C)c1ccc(SCCc2cccnc2)cc1	195%	-14%	5	1%	-2%	-12%
CCOc1ccc(NC(=O)CSc2oc(-c3ccc(F)cc3)nc2S(=O)(=O)c2ccc(C)cc2)cc1	0%[59 µM]	-23%	·	-21%	·	-6%
COc1ccccc1NS(=O)(=O)c1ccc(NN=C2CCCC2)c([N+](=O)[O-])c1	25µM*	?	2	12%	-1%	?
N#C/C(=N\Nc1cccc([N+](=O)[O-])c1)C(=O)c1ccc(Br)cc1	45µM*	?	12	14%	-6%	10µM*
CCOc1ccc2oc(C(=O)N(C)CC(=O)Nc3ccc(OCC)c(OCC)c3)c(C)c2c1	56µM*	·	·	·	·	·
COc1ccc(/C=C/C(=O)NC(=S)Nc2ccc(S(=O)(=O)Nc3cc(C)on3)cc2)cc1	40µM*	·	0	·	-1%	·
COc1ccc(S(=O)(=O)N(C)CC(=O)Nc2ccccc2C(F)(F)F)cc1	15%[59 µM]	-8%	0	-14%	2%	-2%
CS(=O)(=O)Nc1c(O)ccc2c1CCCC2C1=NCCN1 (stereo unspecified)	22%[59 µM]	-2%	·	-7%	5%	-3%
Cc1cc(C)c(S(=O)(=O)n2cnc3ccccc32)c(C)c1	89µM*	-7%	0	-8%	-7%	-10%
CCCc1cc(-c2n[nH]c(C)c2-c2ccc(C(=O)OCC)o2)c(O)cc1O	-46%[12.7 µM]	14µM*[quencher]	-34*	?	0%	-9%
